# Measured values from publication PMC5540273 (PLoS ONE, 2017).
# Where “and” joins values, the source holds several entries; their conditions need not be identical. Equal values may be shown once. Read-outs that look alike come from different tables or passages of the source.
# Experiments:
# CDKL2 = settings: concentration: 1 μM, replicates: in singlicate, n = 1
# CDKL3 = settings: concentration: 1 μM, replicates: in singlicate, n = 1
# CDKL5 = settings: concentration: 1 μM, replicates: in singlicate, n = 1
# CHEK1 = settings: concentration: 1 μM, replicates: in singlicate, n = 1
# CHEK2 = settings: concentration: 1 μM, replicates: in singlicate; n = 1
# CIT = settings: concentration: 1 μM, replicates: in singlicate, n = 1
# CLK1 = settings: concentration: 1 μM, replicates: in singlicate, n = 1
# CLK2 = settings: concentration: 1 μM, replicates: in singlicate, n = 1
# CLK3 = settings: concentration: 1 μM, replicates: in singlicate, n = 1
# CLK4 = settings: concentration: 1 μM, replicates: in singlicate, n = 1
# 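Further: KINOMEscan kinase panel screen.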
Structure (SMILES),%Inh (CDKL2) [%],%Inh (CDKL3) [%],%Inh (CDKL5) [%],%Inh (CHEK1) [%],%Inh (CHEK2) [%],%Inh (CIT) [%],%Inh (CLK1) [%],%Inh (CLK2) [%],%Inh (CLK3) [%],%Inh (CLK4) [%],%Inh (CDKL2; 1 µM),%Inh (CDKL3; 1 µM),%Inh (CDKL5; 1 µM),%Inh (CHEK1; 1 µM),%Inh (CIT; 1 µM),%Inh (CLK1; 1 µM),%Inh (CLK2; 1 µM),%Inh (CLK3; 1 µM),%Inh (CLK4; 1 µM)
CCc1nc(-c2cccc(N(C)S(=O)(=O)c3ccccc3)c2)c(-c2ccnc(Nc3ccc(N4CCN(C(C)=O)CC4)nc3)n2)s1 [GSK1645895],47,0,4,7,0,31,25,12,27,0,,,,,,,,,
COc1ccc(NC(=O)c2ccc(-c3cc(-c4nnc(C)o4)ccc3C)cc2)cc1 [GW595885],13,0,0,0,0,22,17,0,94.8,20,,,,,,,,,
COc1ccc(-c2nc3n(c2-c2ccncc2)CCC3)cc1 [SKF-104493],,,,,0,,,,,,0% and 1%,1% and 0%,2% and 0%,0% and 13%,16% and 15%,16% and 11%,0% and 6%,5% and 1%,10% and 0%
O=C(Nc1ccccc1)Nc1ccc(Oc2ccc3nccn3n2)cc1,5,0,0,0,49,3,30,0,0,0,,,,,,,,,
Cl.Fc1ccccc1COc1ccc(Nc2ncnc3ccc(-c4nnc(C(F)(F)F)o4)cc23)cc1Cl [GW424170],0,0,0,5,7,11,31,0,4,13,,,,,,,,,
